Assay results taken from PubChem BioAssay (EPA / NIEHS).
Results filed as inconclusive are left out. The source made the active and inactive calls. How the source made its calls: active means hit-call score of the fitted dose curve at least 0.9, where 1 is the maximum; inconclusive means response in the unintended direction; inactive means score below 0.9.

Biological target: Retinoic acid receptor RXR-alpha (Homo sapiens) (UniProt P19793)
Experiment: ATG_RXRa_TRANS: Attagene TRANS-FACTORIAL HepG2 Assay for human Retinoid X Receptor alpha (RXRa) (AID 2283012)
Description: ATG_TRANS is a cell-based, multiplexed-readout assay that uses HepG2, a human liver cell line, with measurements taken at 24 hours after chemical dosing in a 24-well plate.ATG_RXRa_TRANS is one of 30 assay component(s) measured or calculated from the ATG_TRANS assay. It is designed to make measurements of mRNA induction, a form of inducible reporter, as detected with fluorescence intensity signals by Reverse transcription polymerase chain reaction (RT-PCR) and Capillary electrophoresis technology.Data from the assay component ATG_RXRa_TRANS was analyzed into 1 assay endpoint. This assay endpoint, ATG_RXRa_TRANS, was analyzed in the positive analysis fitting direction relative to DMSO as the negative control and baseline of activity. Using a type of inducible reporter, measures of mRNA for gain-of-signal activity can be used to understand the reporter gene at the transcription factor-level as they relate to the gene RXRA. Furthermore, this assay endpoint can be referred to as a primary readout, because this assay has produced multiple assay endpoints where this one serves a reporter gene function. To generalize the intended target to other relatable targets, this assay endpoint is annotated to the nuclear receptor intended target family, where the subfamily is non-steroidal.
Human liver HepG2 cells are transiently transfected with multiple reporter transcription units (MRTUs) in 6-well plates using FuGene 6 reagent (Roche; 3 ml FuGene/1 mg DNA). The MRTU constructs are regulated by a cis-regulating element (promoter). […] A major difference between the CIS and TRANS system is that in CIS activities of endogenous TFs are measured, whereas the TRANS assay evaluates changes in activities of exogenous, chimeric NR-Gal4 proteins. […] At the end of 24 hour incubation, total RNA was isolated using TriZol reagent (Invitrogen). The isolated RNA is then reverse-transcribed using oligo(dT) primer and Mo-MLV reverse transcriptase (Invitrogen) with DNAse I (Ambion) treatment for 30 min. The one-tenth of the produced cDNA was amplified by PCR using Taq DNA polymerase (Invitrogen) and two reporter sequence-specific primers. The PCR products were fluorescently labeled by primer extension with 6-arboxyfluorescein (6-FAM) 5'-labeled reporter sequence-specific primer (2 min at 95 C, 20 s at 68 C and 10 min at 72 C) and these products were digested with 5U of HpaI (New England Biolabs) for 2h at 37 C. The fragments were purified using Qiaquick PCR columns (Qiagen), analyzed on an ABI 3130xL genetic analyzer (Applied Biosystems) with peak positions identified by using a set of X-rhodamine (ROX)-labeled MapMarker1000 molecular weight standards (BioVentures). The raw capillary electrophoresis data was processed using Attagraph software (Attagene).

Retinoic acid receptor RXR-alpha (Homo sapiens), sequence (P19793 whole entry, looked up): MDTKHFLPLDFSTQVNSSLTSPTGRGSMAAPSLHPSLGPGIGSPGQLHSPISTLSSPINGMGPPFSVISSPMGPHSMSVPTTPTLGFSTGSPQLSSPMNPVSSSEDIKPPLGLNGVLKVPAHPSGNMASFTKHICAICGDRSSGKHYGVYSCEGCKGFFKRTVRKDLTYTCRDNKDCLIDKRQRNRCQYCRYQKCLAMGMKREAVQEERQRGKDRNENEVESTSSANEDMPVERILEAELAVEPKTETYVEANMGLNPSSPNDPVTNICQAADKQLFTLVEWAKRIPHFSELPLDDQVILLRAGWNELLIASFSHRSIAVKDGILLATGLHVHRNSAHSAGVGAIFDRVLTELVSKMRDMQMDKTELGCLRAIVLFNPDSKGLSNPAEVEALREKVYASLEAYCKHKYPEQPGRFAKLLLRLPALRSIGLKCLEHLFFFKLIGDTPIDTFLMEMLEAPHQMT

Structure (SMILES)	outcome	AC50
O=S(=O)(OCC(F)F)C(F)(F)F	inactive	
FC(F)(F)C(F)(F)C(F)(F)C(F)(F)C(F)(F)C(F)(F)CC1CO1 (stereo not given)	inactive	
FC(F)(F)C(F)(F)C(F)(F)C(F)(F)CCI	inactive	
O=C(O)C(F)(F)C(F)(F)C(F)(F)C(F)(F)F	inactive	
C(=C(c1ccccc1)c1ccccc1)c1ccccc1	inactive	
CC(C)(C)c1ccc(OC2CCCCC2O)cc1 (stereo not given)		26.2 µM (active)
c1ccc(-c2ccccc2-c2ccccc2)cc1	inactive	
[Co]	inactive	
CS(C)(=O)=O	inactive	
CCN(CC)c1ccc2c(C)cc(=O)oc2c1	inactive	
COC(=O)C1CCC(C(=O)OC)CC1 (stereo not given)	inactive	
CCc1c(Br)c(Br)c(Br)c(Br)c1Br	inactive	
CCCCCCS	inactive	
Cc1ccc(S(=O)(=O)NCl)cc1	inactive	
C=CC/C=C/C/C=C/C/C=C/C	inactive	
O=P(O)(O)OCCC(F)(F)C(F)(F)C(F)(F)C(F)(F)C(F)(F)C(F)(F)F	inactive	
N=C(N)C(F)(F)C(F)(F)C(F)(F)C(F)(F)C(F)(F)C(F)(F)C(F)(F)F	inactive	
C=C(C)C(=O)OCC(F)(F)C(F)(F)C(F)(F)F	inactive	
OCC(F)(F)C(F)(F)C(F)(F)F	inactive	
C1COCCN1	inactive	

Structure (SMILES)	outcome	AC50
FC(F)(F)C(F)(F)C(F)(F)C(F)(F)C(F)(F)C(F)(F)C(F)(F)C(F)(F)CCS	inactive	
CCCCCC=O	inactive	
FC(F)(F)C(F)(F)C(F)(F)C(F)(F)C(F)(F)C(F)(F)C(F)(F)Br	inactive	
Cc1ccc(S(=O)(=O)OCC(F)(F)C(F)(F)C(F)(F)C(F)(F)C(F)(F)C(F)F)cc1	inactive	
OCC(F)(F)C(F)(F)C(F)(F)C(F)F	inactive	
O=C(O)C(F)(F)C(F)(F)C(F)(F)C(F)(F)C(F)(F)C(F)(F)C(F)(F)C(F)(F)C(F)(F)C(F)(F)C(F)(F)C(F)(F)C(F)(F)F	inactive	
COC(OC(C)=O)c1ccccc1 (stereo not given)	inactive	
C=CC(F)(F)C(F)(F)C(F)(F)C(F)(F)C(F)(F)C(F)(F)C(F)(F)C(F)(F)F	inactive	
CC(Cc1ccc(O)c(O)c1)C(C)Cc1ccc(O)c(O)c1 (stereo not given)	inactive	
Oc1ccc(Nc2ccccc2)cc1	inactive	
Cc1cc(C)cc(O)c1	inactive	
FC(F)(F)C(F)(F)C(F)(F)C(F)(F)C(F)(F)C(F)(F)C(F)(F)C(F)(F)F	inactive	
CCN(Cc1cccc(S(=O)(=O)O)c1)c1ccc(C(=C2C=CC(=[N+](CC)Cc3cccc(S(=O)(=O)O)c3)C=C2)c2ccc(O)cc2S(=O)(=O)[O-])cc1	inactive	
O=C(O)C(F)(F)C(F)(F)C(F)(F)C(F)(F)C(F)(F)C(F)(F)C(F)(F)C(F)(F)Cl	inactive	
O=S(=O)(O)C(F)(F)C(F)(F)C(F)(F)C(F)(F)C(F)(F)C(F)(F)C(F)(F)F	inactive	
CCCCCCC(C)OC(=O)CCCCC(=O)OC(C)CCCCCC (stereo not given)	inactive	
CC(CCl)OP(=O)(OC(C)CCl)OC(C)CCl (stereo not given)	inactive	
O=S(=O)(O)c1ccc2ccccc2c1	inactive	
O=C(O)C(F)(F)C(F)(F)C(F)(F)F	inactive	
FC(F)(F)C(F)(F)CNCC(F)(F)C(F)(F)F	inactive	
